The entries come from a sample that favours hits as a whole.
HT1080NT lethal: kills 2HG-producing HT-1080-NT fibrosarcoma cells. HT-1080-NT fibrosarcoma viability, CellTiter-Glo ATP luminescence, 48 h. Potency, µM (doses to about 46.1 µM), for the others: at the top dose activity, negative = less viability, hits mostly cytotoxic. 360,000 compounds, 1.6% hits;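 further: NT is the 2HG producing partner of a matched IDH1 knockdown line; potency means the concentration at half of the fitted maximal effect; 0% = DMSO-treated cells and -100% = media-only wells without cells; nearly all actives have a fitted effect of over 55% in size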
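Luminescent CellTiter-Glo readout after 48 hours of compound exposure at 37 degrees C defined viability of HT-1080-NT cells. Activity was normalized to DMSO wells and cell-free media wells; concentration-response curves were fitted and assigned curve classes.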
ALOX12 inh: inhibitors of human 12S-lipoxygenase ALOX12. purified 12hLO, xylenol orange hydroperoxide absorbance. Potency, µM (series often up to 108 µM), inactives show at the highest dose activity change, negative = inhibition, hits mostly inhibitors. 580,000 compounds, 1.1% hits; further: potency means the concentration at half of the fitted maximal effect
Target sequence (P18054 whole entry, looked up): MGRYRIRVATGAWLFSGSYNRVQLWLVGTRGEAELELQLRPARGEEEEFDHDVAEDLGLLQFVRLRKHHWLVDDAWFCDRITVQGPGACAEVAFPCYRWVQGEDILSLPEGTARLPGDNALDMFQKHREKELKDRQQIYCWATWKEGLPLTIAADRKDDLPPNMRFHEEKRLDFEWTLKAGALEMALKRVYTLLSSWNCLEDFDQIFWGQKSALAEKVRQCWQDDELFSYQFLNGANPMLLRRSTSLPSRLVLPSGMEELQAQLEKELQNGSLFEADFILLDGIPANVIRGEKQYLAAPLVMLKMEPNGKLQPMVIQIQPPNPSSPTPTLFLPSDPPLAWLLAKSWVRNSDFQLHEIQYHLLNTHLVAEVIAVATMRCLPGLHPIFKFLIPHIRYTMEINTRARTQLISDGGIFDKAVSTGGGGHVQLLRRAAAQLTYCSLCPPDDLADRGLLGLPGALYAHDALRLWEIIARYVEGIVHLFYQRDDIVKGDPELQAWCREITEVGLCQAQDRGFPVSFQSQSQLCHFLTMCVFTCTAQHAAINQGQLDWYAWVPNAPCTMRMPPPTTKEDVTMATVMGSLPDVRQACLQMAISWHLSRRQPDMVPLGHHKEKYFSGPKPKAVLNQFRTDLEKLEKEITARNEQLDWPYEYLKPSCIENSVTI
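Hydroperoxide product was detected by ferrous iron/xylenol orange as the 573 to 405 nm absorbance ratio. Arachidonic acid at 40 uM (final) was turned over for 30 min at room temperature by 150 nM human 12hLO, pH 7.0 Hepes buffer, after 15 min compound preincubation.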
IL-1B inflam inh: inhibitors of inflammasome signaling (IL-1 beta secretion); THP-1 LPS/ATP IL-1B secretion, AlphaLISA, 16 h; stronger effect = lower value; 360,000 compounds, 4.7% hits; activity change, % at 57.5 µM; in the data active means activity change below about -50%; inconclusive means mostly about -30% to -49%
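THP-1 cells pretreated 1 hr with compounds (up to 57.5 uM final), then stimulated with LPS (250 ng/mL final) plus ATP (1.25 mM final); secreted IL-1B measured by AlphaLISA after 16 hr, decreased signal indicating inhibition.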
DT40 TDP1 no CPT: qHTS for Inhibitors of human tyrosyl-DNA phosphodiesterase 1 (TDP1): qHTS in cells in absence of CPT. DT40 Tdp1-/- hTDP1 cells, no CPT, ATP luminescence, 48 h. Potency, µM (highest dose often 46.2 µM), for the others: at the top dose activity change, negative = growth inhibition, actives largely listed as inhibitors. 420,000 compounds, 15% hits; further: potency means the concentration at half of the fitted maximal effect; nearly all actives have a fitted effect of over 55% in size
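Chicken DT40 Tdp1-/- cells stably complemented with human TDP1 were seeded at 400 cells/well with DMSO in place of 20 nM camptothecin. After compound pinning, cells grew at least 48 hr at 37 °C; viability read by CellTiter-Glo luminescence.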
HT1080 IDH1KD tx: toxicity to HT-1080 IDH1 knockdown cells (counter line) | HT-1080 IDH1 knockdown viability, ATP luminescence, 48 h | Potency, µM (titrated, usually from 46.1 µM), inactives show at the top dose activity, negative = toxicity, usual class: cytotoxic | 360,000 compounds, 2% hits | AID 686971;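 further: potency means the concentration at half of the fitted maximal effect; 0% = DMSO wells and -100% = cell-free medium wells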
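Cytotoxicity counter-line: IDH1KD HT-1080, 48 h, CellTiter-Glo. Curves classed by r2, magnitude and activity.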
DT40 TDP1 CPT: DT40-hTDP1 cell growth loss with CPT. AID 686979. Potency, µM (highest dose often 46.2 µM), for the others: top-dose activity change, negative = growth inhibition, actives largely listed as inhibitors. chicken DT40 Tdp1-/-;hTDP1 cells + 20 nM CPT, ATP luminescence, 48 h. 420,000 compounds, 12% hits; further: potency means the concentration at half of the fitted maximal effect; nearly all actives have a fitted effect of over 55% in size
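Chicken DT40 Tdp1-/- cells stably complemented with human TDP1 were seeded at 400 cells/well in medium containing 20 nM camptothecin, exposed to pin-transferred compounds, and grown at 37 °C for at least 48 hr. Viability was read as ATP luminescence.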
* marks the source's active call; other numbers are inactive results; ? = inconclusive; nt = not tested or not shown; ! = not active in a repeat; [ ] = dose if it differs, or a comment. Unless noted, the call rests on the fitted dose curve; in most records, active means well fitted curve in the direction sought with a large enough effect; inconclusive means small, poorly fitted or top-dose-only effect, or another doubt; inactive means no such curve, though single readings can be large; an effect the other way counts as inactive or inconclusive. Unless noted, on the % scale 0 is the no-effect control and ±100 the full control effect.

SMILES	HT1080NT lethal	ALOX12 inh	IL-1B inflam inh	DT40 TDP1 no CPT	HT1080 IDH1KD tx	DT40 TDP1 CPT
CCN(CC)C(=O)c1cccc(-c2csc(C(C)(NC(C)=O)c3ccc(OC)cc3)n2)c1 (stereo unspecified)	4%	10%	-15	13µM*	0%	?
Cc1ccc(N2CCN(C(=O)c3nn(C)c4c3CS(=O)(=O)c3ccccc3-4)CC2C)cc1 (stereo unspecified)	3%	-21%	-29	?	2%	21µM*!
COc1ccc(Br)cc1CNC(=O)CCCn1c(=O)c2cccn2c2ccccc21	nt	-25%	nt	23µM*	nt	?
Cc1c(C(=O)c2ccc[nH]2)oc2ccc(Br)cc12	nt	8%	nt	nt	nt	nt
CNC(=O)COC(=O)c1c(C)c(-c2ccccc2)nc2ccccc12	nt	14%	nt	nt	nt	nt
CCOC(=O)Nc1ccc2c(c1)N(C(=O)CCN(C)C)c1ccccc1S2	6%	?	?	-19%	6%	-11%
CCn1c(COc2ccc(Cl)cc2Cl)nc2ccccc21	nt	-27%	nt	?	nt	?
Cn1ncc2c(Nc3ccc(Cl)c(Cl)c3)ncnc21	0%	-17%	35	?	2%	?
CC(C)Cn1nc(C(=O)Nc2ccc3c(c2)CCC3)c2ccccc2c1=O	nt	65%	nt	nt	nt	nt
COc1cccc(CNc2sc3c(c2C(=O)Nc2ccc(OC)cc2OC)CCC3)c1	nt	5%	nt	21µM*	nt	13µM*
CCCCc1nc(SCCN2CCOCC2)c2c(=O)n(C)c(=O)n(C)c2n1	8%	2%	36	-18%	15%	5%
COc1ccc(-c2nc(NC(=O)c3ccc(OCC(=O)Nc4ccc(F)cc4)c(OC)c3)sc2C)cc1	18µM*	-20%	-1	18µM*	16µM*	?
CC1CCN(C(=O)CSc2nc(-c3ccc(F)cc3)cc(C(F)(F)F)n2)CC1	nt	5%	nt	?	nt	21µM*
CCOc1ccc(-n2c(SC(C)C)nc3c(c2=O)SCC3)cc1	-16%	0%	-2	16µM*	-21%	?
CN(C)c1cccc(C(=O)NC2CCN(c3cc(-c4ccccc4)[nH]n3)C2)c1 (stereo unspecified)	nt	16%	nt	nt	nt	nt
O=c1[nH]c(CSc2cccc[n+]2[O-])nc2ccccc12	0%	-12%	63	?	0%	10µM*
COc1cc(C(=O)N(CCCN(C)C)c2nc3c(OC)cccc3s2)cc(OC)c1OC	nt	?	nt	21µM*	nt	?
CCCCn1nnnc1C(c1cc2ccccc2o1)N(C)CCc1ccccc1 (stereo unspecified)	-20%	1%	25	21µM*	-22%	?
C/C=C/c1ccc(OCC(=O)N2CCc3cc(OC)c(OC)cc3C2)c(OC)c1	-8%	1%	?	23µM*	0%	?
CCCCCCCCCCCCCC[N+](C)(C)C	nt	2%[22.9 µM]	nt	0.6µM*	nt	0.94µM*
O=C(C[C@H]1C[C@@H]2c3cc(NS(=O)(=O)c4ccccc4)ccc3O[C@@H]2[C@H](CO)O1)NC1CCCC1	0%	-9%	7	-26%	10%	-28%
COc1cccc(Nc2ncc3nc(C)c(=O)n(CCC#N)c3n2)c1	nt	0%	nt	0.92µM*	nt	0.23µM*
N#C/C(=C/c1ccc(Sc2nc3ccccc3[nH]2)o1)c1cccc(F)c1	?	?	-94*	?	?	21µM*
CC(Oc1ccccc1Cl)C(=O)NN (stereo unspecified)	nt	41%	nt	nt	nt	nt
O=C(Nc1cccc([N+](=O)[O-])c1)Nc1cccs1	2%	?	?	?	4%	23µM*
SMILES	HT1080NT lethal	ALOX12 inh	IL-1B inflam inh	DT40 TDP1 no CPT	HT1080 IDH1KD tx	DT40 TDP1 CPT
CCOC(=O)C1=C(C2=CCCCC2)c2ccc(OC)cc2N(S(=O)(=O)C(F)(F)F)C1C(=O)OCC (stereo unspecified)	-12%	nt	?	2.3µM*	-6%	5.8µM*
Cc1cc(Cl)ccc1NC(=O)C1CCCc2ccccc21 (stereo unspecified)	nt	11%	nt	nt	nt	nt
Cc1cc(C(=O)CN2C(=O)NC(C)(c3ccc(F)c(F)c3)C2=O)c(C)n1C1CC1 (stereo unspecified)	-10%	4%	28	5.8µM*	3%	7.3µM*
O=C(Nc1ccc(F)cc1)C(c1cc2ccccc2o1)N1CCN(c2cccc(C(F)(F)F)n2)CC1 (stereo unspecified)	24%	-3%	35	?	17%	?
CCc1nc(OCc2ccccc2)c2sc3nc4c(cc3c2n1)COC(C)(C)C4	14%	-8%	-8	?	7%	29µM*
Cc1cc(C(F)(F)F)nc(SC(C(=O)O)c2ccccc2)n1 (stereo unspecified)	nt	11µM*	nt	nt	nt	nt
CCCS(=O)(=O)N1CCC(C(=O)N2CCC(Cc3ccccc3)CC2)CC1	1%	388%	-18	21µM*	0%	18µM*
CC(C(=O)NC(C)(C)C)n1c(-c2ccccc2)nc2ccccc21 (stereo unspecified)	14%	5%	-19	-5%	1%	7%
CC(C)CNC(=O)C1CCc2sc(C(=O)N3CCCCC3)cc2C1 (stereo unspecified)	nt	31%	nt	nt	nt	nt
CCO[C@@H]1OC(C(=O)NCc2nc3ccccc3[nH]2)=C[C@H](c2coc3ccccc3c2=O)[C@H]1CCCO	-2%	-5%	-5	-12%	-11%	-29%
CN(CC(=O)Nc1cccc(F)c1)C(=O)/C=C/c1ccc(S(=O)(=O)N2CCCCCC2)cc1	-12%	-1%	?	?	?	?
Cc1ccc(C2C3=C(CC(C)(C)CC3=O)OC3=C2C(=O)CC(C)(C)C3)cc1	21%	-3%	-15	-12%	22%	-6%
CCO[C@@H]1OC(C(=O)NCc2ccccc2)=C[C@H](c2ccc(Br)cc2)[C@H]1CCCO	0%	?	0	?	1%	23µM*
CCOC(=O)c1cnc2c(ccc3ccccc32)c1Nc1cccc(Cl)c1	nt	-18%	nt	-20%	nt	-5%
O=C(CC1CCc2ccccc21)N1CCCN(c2ncccn2)CC1 (stereo unspecified)	nt	0%	nt	nt	nt	nt
Fc1ccccc1/C=C1\CCCC2=C1NC(=S)NC2c1ccccc1F (stereo unspecified)	-19%	32µM*	-5	?	?	?

Assay outcomes as filed in PubChem.
